Screening data (PubChem BioAssay)
HepG2 tox – HepG2 cytotoxicity, counter-screen for TGF-b inhibitors; HepG2 CAGA-GFP viability, ATP luminescence, 18 h; actives 0.76% (n = 410,000); Potency, µM (titrated, usually from 46.1 µM), for the others: top-dose activity change, negative = cytotoxicity, hits mostly cytotoxic; note: potency is the fitted concentration of half-maximal effect
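CellTiter-Glo luminescence gave cytotoxicity after 18 hours at 37 degrees C. The cells were HepG2 CAGA-GFP in 1% FBS DMEM, stimulated with 500 pg/mL TGF-beta after compound addition. %Activity was normalised to no-cell wells (complete cell-killing) and DMSO (no toxicity), and curves were fitted and classified.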
TGFb SMAD3 inh – inhibitors of TGF-b signaling; actives 1.2% (n = 410,000); HepG2 CAGA-GFP TGF-b/SMAD3 reporter, GFP fluorescence, 18 h; TGF-beta stimulated, 500 pg/mL final; Potency, µM (doses to about 46.1 µM), inactives show at the top dose activity, negative = inhibition, usual class: inhibitors; note: potency is the fitted concentration of half-maximal effect; % is set by controls: 0 for no effect and ±100 for the full control effect; nearly all actives have a fitted effect of over 65% in size
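Inhibition was scored as loss of TGF-beta-induced (500 pg/mL final, 18 hours, 37 degrees C) GFP in HEPG2 cells carrying a CAGA-GFP reporter, in DMEM with 1% FBS. Well GFP was summed per cell; Activity was normalised to unstimulated and stimulated DMSO wells, then concentration-response fitting.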
TDP1 block – blocks human tyrosyl-DNA phosphodiesterase 1; Q9NUW8; actives 0.28% (n = 350,000); Potency, µM (series often up to 130 µM), without a hit: at the top dose activity change, negative = inhibition, most hits filed as inhibitors; recombinant TDP1, AlphaScreen DNA substrate cleavage; note: potency is the fitted concentration of half-maximal effect; % is set by controls: 0 for no effect and ±100 for the full control effect; nearly all actives have a fitted effect of over 40% in size
Target sequence (Q9NUW8 whole entry, looked up): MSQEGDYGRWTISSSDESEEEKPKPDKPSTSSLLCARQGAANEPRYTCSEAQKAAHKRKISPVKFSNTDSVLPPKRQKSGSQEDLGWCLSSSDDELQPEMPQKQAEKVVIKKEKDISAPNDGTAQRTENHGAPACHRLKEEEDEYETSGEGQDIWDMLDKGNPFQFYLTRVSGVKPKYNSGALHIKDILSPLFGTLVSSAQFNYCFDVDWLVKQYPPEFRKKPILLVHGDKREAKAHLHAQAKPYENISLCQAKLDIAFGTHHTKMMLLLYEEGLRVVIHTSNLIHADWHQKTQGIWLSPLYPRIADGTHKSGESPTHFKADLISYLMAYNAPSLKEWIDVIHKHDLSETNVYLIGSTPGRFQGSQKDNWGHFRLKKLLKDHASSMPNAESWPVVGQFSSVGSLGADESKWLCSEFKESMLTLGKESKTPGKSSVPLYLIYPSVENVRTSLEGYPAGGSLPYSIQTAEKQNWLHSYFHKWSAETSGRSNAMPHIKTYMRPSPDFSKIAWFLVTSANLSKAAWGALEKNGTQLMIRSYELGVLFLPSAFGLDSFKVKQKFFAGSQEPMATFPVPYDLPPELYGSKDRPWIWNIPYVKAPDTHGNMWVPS
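Here, a 5' biotin and 3' phosphotyrosine-FITC DNA oligonucleotide reports Tdp1 activity: intact substrate bridges AlphaScreen beads, while cleavage leaves a 3' phosphate and drops signal. All incubations at room temperature.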
TDP1 cell noCPT – qHTS for Inhibitors of human tyrosyl-DNA phosphodiesterase 1 (TDP1): qHTS in cells in absence of CPT | DT40 Tdp1-/- hTDP1 cells, no CPT, ATP luminescence, 48 h | Potency, µM (titrated, usually from 46.2 µM), for inactives: at the top dose activity change, negative = growth inhibition, usual class: inhibitors | actives 15% (n = 420,000); note: potency is the fitted concentration of half-maximal effect; % is set by controls: 0 for no effect and ±100 for the full control effect; nearly all actives have a fitted effect of over 55% in size
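Chicken DT40 Tdp1-/- cells complemented with human TDP1, screened without camptothecin (DMSO vehicle only), 400 cells/well. Compounds pin-transferred, cells incubated at 37 °C for at least 48 hr. Growth read as ATP-dependent luminescence (CellTiter-Glo, 30 min at RT).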
IL-1B inflam inh – inflammasome signaling inhibition, IL-1 beta readout | THP-1 LPS/ATP IL-1B secretion, AlphaLISA, 16 h; stronger effect = lower value | activity change, % at 57.5 µM | actives 4.7% (n = 360,000); in the data active = activity change below about -50%; inconclusive = mostly about -30% to -49%; note: % is set by controls: 0 for no effect and ±100 for the full control effect
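THP-1 cells pretreated 1 hr with compounds (up to 57.5 uM final), then stimulated with LPS (250 ng/mL final) plus ATP (1.25 mM final); secreted IL-1B measured by AlphaLISA after 16 hr, decreased signal indicating inhibition.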
TDP1 cell CPT – growth inhibition of DT40 Tdp1-/-;hTDP1 cells with camptothecin (screen for TDP1 inhibitors). AID 686979. Potency, µM (series often up to 46.2 µM), for inactives: at the top dose activity change, negative = growth inhibition, usual class: inhibitors. actives 12% (n = 420,000). chicken DT40 Tdp1-/-;hTDP1 cells + 20 nM CPT, ATP luminescence, 48 h; note: potency is the fitted concentration of half-maximal effect; % is set by controls: 0 for no effect and ±100 for the full control effect; nearly all actives have a fitted effect of over 55% in size
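Cell growth measured by CellTiter-Glo luminescence after a minimum 48 h, 37 C compound exposure with 20 nM CPT in Tdp1-knockout DT40 cells stably expressing hTDP1, seeded 400/well; qHTS titration format.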
* = called active by the depositor; ? = inconclusive; nt = not tested or not shown. Most compounds without a hit are left out; they make up all but 19% or so of the library. Unless noted, calls come from the whole dose curve; as a rule, active = well fitted curve in the direction sought with a large enough effect; inconclusive = small, poorly fitted or top-dose-only effect, or another doubt; inactive = no such curve, though single readings can be large; an effect the other way counts as inactive or inconclusive.

SMILES	HepG2 tox	TGFb SMAD3 inh	TDP1 block	TDP1 cell noCPT	IL-1B inflam inh	TDP1 cell CPT
O=C(c1ccncc1)N1N=C(C2CCCCC2)CC1(O)C(F)(F)F (stereo not drawn)	-29%	-15%	1%	4.6µM*	41	2.9µM*
COc1ccc(CNC(C)CCc2ccccc2)cc1 (stereo not drawn)	0%	9%	5%	?	-8	?
COc1ccc(N(CC(=O)Nc2cccc(C)c2)S(=O)(=O)c2c(C)noc2C)cc1	-16%	5%	-3%	2.9µM*	8	?
CCN(CC)CCC(c1ccc(N(C)C)cc1)c1c(OC)cc(OC)c2c1OC(=O)CC2c1ccc(N(C)C)cc1 (stereo not drawn)	-1%	5%	28%	nt	nt	nt
Cc1c(C(=O)OC2CCCC2)[nH]c2c1C(=O)CC(c1ccc(Cl)cc1)C2 (stereo not drawn)	-7%	5%	2%	-23%	nt	-5%
CC(C)(C)OC(=O)NC(Cc1ccccc1)C(=O)NC1COC2CC(n3cc(F)c(=O)[nH]c3=O)OC12 (stereo not drawn)	-3%	1%	10%	nt	nt	nt
CC(=O)c1ccc(Nc2c3c(nc4ccccc24)CCCC3)cc1	-36%	-8%	7%	18µM*	0	15µM*
CC1CCCCN1C(=O)CSc1nnc(-c2ccc(Cl)s2)o1 (stereo not drawn)	-21%	3%	2%	29µM*	-8	?
CCCn1c(-c2ccc(F)cc2)nc2c(NC(C)CCCN(CC)CC)nc(C)nc21 (stereo not drawn)	nt	nt	4%	nt	nt	nt
COc1ccc(OC)c(NC(=O)N2CCN(Cc3nc4ccc(C)cc4o3)CC2)c1	-20%	-25%	6%	-2%	nt	?
C#CCN(C[C@@H]1[C@@H](OC(=O)NC2CCCC2)[C@@H](OC(=O)NC2CCCC2)Cn2c(=O)ccc(=O)n21)S(=O)(=O)c1ccc(C)cc1	-84%	?	nt	2.3µM*	0	2.6µM*
CC(C)(C)c1cc(OS(C)(=O)=O)ccc1O	0%	13%	0%	?	13	7%
CCOC(=O)c1cc(C)n(CC2CCC(C(=O)Nc3cc(OC)cc(OC)c3)CC2)c1C (stereo not drawn)	-32%	?	6%	23µM*	nt	?
O=C(c1[nH]c(C(F)(F)F)nc1-c1ccccc1)N1CCN(c2ncccn2)CC1	-44%	-2%	nt	?	-1	29µM*
CCc1nc2ccc(C(=O)N3CCN(S(=O)(=O)CC)CC3)cn2c1N(CC)Cc1cccc(Br)c1	-27%	?	nt	?	-22	23µM*
O=C(CCSCc1ccccc1Cl)N1CCN(c2cccc(Cl)c2)CC1	-27%	?	-8%	?	-16	?
Cc1ccccc1NC(=O)c1ccc(F)c(S(=O)(=O)NC2CCCC2)c1	8%	-1%	5%	-10%	nt	6%
c1ccc2c(Nc3ccc4c(c3)OCCO4)c3c(nc2c1)CCCC3	-31%	?	5%	16µM*	-134*	4.6µM*
C=CC[C@@H](CC(=O)N[C@H](CO)Cc1ccccc1)C(=O)N[C@H](COC(=O)[C@@H](CC=C)Cc1ccc(F)cc1)Cc1c[nH]c2ccccc12	-75%	?	3%	18µM*	?	13µM*
CC(=O)Nc1ccc(C(=O)OCC(=O)N(c2ccccc2)C2CCCCC2)cc1	3%	-3%	0%	23µM*	-27	?
CCCc1n(CC(O)COCC2CC=CCC2)c2ccccc2[n+]1C (stereo not drawn)	1%	0%	4%	10µM*	7	8.2µM*
COc1cc(C)ccc1OCCCOc1ccccc1Br	-1%	-22%	-12%	-22%	?	-10%
COc1ccccc1CNC(=O)CCCCn1c(=O)c2ccccc2n(Cc2c(C)cc(C)cc2C)c1=O	-4%	4%	6%	-1%	nt	-16%
